Activity calls are given as the source filed them. Rule for the calls: active = hit-call score of the fitted dose curve at least 0.9, where 1 is the maximum; inactive = score below 0.9.
These compounds were tested on Thrombomodulin, THBD (gene 7056) (assay: BSK_3C_Thrombomodulin: BioMAP Diversity Plus: 3C Assay for Thrombomodulin Biomarker Activity (AID 2283029)). Conditions: primary human endothelial cells (HUVEC); actives raise or lower the signal.
Summary of the method: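 Read-out is ELISA of thrombomodulin on human umbilical vein endothelium 24 h after chemical dosing. Gain or loss of signal is scored relative to DMSO. Overt cytotoxicity is checked in parallel cultures by sulforhodamine B staining.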

outcome, inactive:
CCOC(=O)COc1ccc2c(c1)CC(NCC(O)c1cccc(Cl)c1)CC2 (stereo not given)
O=C1OC(=O)C2C3C=CC(C3)C12 (stereo not given)
O=P(OC(CCl)CCl)(OC(CCl)CCl)OC(CCl)CCl
COCCOCCOCCOC
CC(C)=CCCC(C)CCO (stereo not given)
C1=CCCC=CCCC=CCC1
CC[C@H]1CC[C@H](NCc2cc3c(cc2OC)[C@H]2C[C@H]2C(=O)N3C)[C@H](c2ccccc2)N1
O=C(CCCCCCCCc1cccnc1)N1CCC(C=C(c2ccccc2)c2ccccc2)CC1
CC(C)(O)c1coc(S(=O)(=O)NC(=O)Nc2c3c(cc4c2CCC4)CCC3)c1
CCN(C(=O)c1cc(C)cc(OC[C@H](C)Nc2ccncc2)c1)C(C)C
Cc1ccc(S(=O)(=O)O)cc1C
CNS(=O)(=O)c1cc(C(=O)N2CCC(CCN3C4CCC3CC(n3c(C)nc5ccccc53)C4)(c3cccc(F)c3)CC2)c(Cl)cc1F (stereo not given)
CCCCC(CC)COC(=O)CCCCCCCCC(=O)OCC(CC)CCCC (stereo not given)
O=C(NS(=O)(=O)/C=C/c1ccccc1)c1ccc(F)cc1Cl
CCOc1cccc(-n2cc(C(=O)N3CCN(c4cc(C(=O)O)c5ccccc5c4)CC3)nc2-c2ccc(C)cc2)c1
O=C(OC[C@H]1O[C@@H](OC(=O)c2cc(O)c(O)c(OC(=O)c3cc(O)c(O)c(O)c3)c2)[C@H](OC(=O)c2cc(O)c(O)c(OC(=O)c3cc(O)c(O)c(O)c3)c2)[C@@H](OC(=O)c2cc(O)c(O)c(OC(=O)c3cc(O)c(O)c(O)c3)c2)[C@@H]1OC(=O)c1cc(O)c(O)c(OC(=O)c2cc(O)c(O)c(O)c2)c1)c1cc(O)c(O)c(OC(=O)c2cc(O)c(O)c(O)c2)c1
COCCOc1cc2cc(C(=O)NC3CCN(C(C)C)CC3)n(CC(=O)Nc3ccc(Cl)cn3)c2cn1
CCCCCCCCO
CC(C)CCCCCCOC(=O)c1ccc(C(=O)OCCCCCCC(C)C)c(C(=O)OCCCCCCC(C)C)c1
Nc1nc2ncc(CNc3ccc(C(=O)N[C@@H](CCC(=O)O)C(=O)O)cc3)nc2c(=O)[nH]1
CC(=O)OCCC(C)C
COC(=O)CC(=O)OC
Cc1c(-c2cccnc2)c2ccccc2n1CCCCC(=O)O
Nc1cccc(N)c1
CC[C@H](C)C(=O)O[C@H]1C[C@@H](C)C=C2C=C[C@H](C)[C@H](CC[C@@H]3C[C@@H](O)CC(=O)O3)[C@H]21
COC(=O)c1ccccc1O
CC[C@H]1OC(=O)[C@H](C)[C@@H](O[C@H]2C[C@@](C)(OC)[C@@H](O)[C@H](C)O2)[C@H](C)[C@@H](O[C@@H]2O[C@H](C)C[C@H](N(C)C)[C@H]2O)[C@](C)(O)C[C@@H](C)C(=O)[C@H](C)[C@@H](O)[C@]1(C)O

AC50, active:
CCCCCCCCCCCCCCCO 6.63 µM
CCc1cc(SCc2sc(-c3ccc(C(F)(F)F)cc3)nc2CN2CCN(c3ccc(OC)cc3)CC2)ccc1OCC(=O)O 37 µM
Cn1c(=O)cc(Oc2ccc(F)cc2F)c2cnc(NCC(C)(C)O)nc21 4.61 µM

— PubChem BioAssay (EPA / NIEHS)
